# Legend:
# Assay in all cases: protein binding microarray; high values mean tight binding
# Settings in all cases: dsDNA, one strand shown
# RELARELA (p65 homodimer) = RELARELA (p65 homodimer) (Homo sapiens, UniProt Q04206 1-307)
# p50p50 homodimer = p50p50 homodimer (Homo sapiens, UniProt P19838 7-356)
# p52p52 homodimer = biological target: T1, p52p52 homodimer (Homo sapiens, UniProt Q00653 4-332)
# T1 sequence: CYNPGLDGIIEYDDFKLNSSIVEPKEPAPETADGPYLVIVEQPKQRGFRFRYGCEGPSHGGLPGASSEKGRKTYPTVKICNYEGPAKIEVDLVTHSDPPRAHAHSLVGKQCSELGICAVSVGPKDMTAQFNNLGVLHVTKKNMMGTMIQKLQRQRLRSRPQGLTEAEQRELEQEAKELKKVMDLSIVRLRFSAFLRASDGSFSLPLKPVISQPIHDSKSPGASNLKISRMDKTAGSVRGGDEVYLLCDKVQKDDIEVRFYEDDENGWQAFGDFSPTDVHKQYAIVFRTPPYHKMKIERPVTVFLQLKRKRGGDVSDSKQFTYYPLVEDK
# [1] = biological target: RELA (p65) subunit of heterodimer;p50 subunit (Homo sapiens;Homo sapiens, UniProt Q04206;P19838 1-307;7-356)
# [2] = biological target: RELA (p65) subunit of heterodimer;p52 subunit (Homo sapiens;Homo sapiens, UniProt Q04206;Q00653 1-307;4-332)
# RELB subunit;p50 subunit = RELB subunit;p50 subunit (Homo sapiens;Homo sapiens, UniProt Q01201;P19838 120-401;7-356)
# RELB subunit;p52 subunit = biological target: T2, RELB subunit;p52 subunit (Homo sapiens;Homo sapiens, UniProt Q01201;Q00653 120-401;4-332)
# T2 sequence 1: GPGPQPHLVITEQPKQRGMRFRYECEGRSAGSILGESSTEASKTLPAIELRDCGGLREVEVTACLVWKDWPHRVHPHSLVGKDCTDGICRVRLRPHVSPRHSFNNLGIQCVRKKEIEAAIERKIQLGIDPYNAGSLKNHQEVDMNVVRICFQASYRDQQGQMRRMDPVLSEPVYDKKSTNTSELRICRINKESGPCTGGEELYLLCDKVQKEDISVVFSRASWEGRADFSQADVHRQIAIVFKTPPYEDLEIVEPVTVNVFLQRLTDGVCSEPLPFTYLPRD
# T2 sequence 2: T1 sequence
# [3] = biological target: C-Rel subunit;p50 subunit (Homo sapiens;Homo sapiens, UniProt Q04864;P19838 1-285;7-356)
# [4] = biological target: T3, C-Rel subunit;p52 subunit (Homo sapiens;Homo sapiens, UniProt Q04864;Q00653 1-285;4-332)
# T3 sequence 1: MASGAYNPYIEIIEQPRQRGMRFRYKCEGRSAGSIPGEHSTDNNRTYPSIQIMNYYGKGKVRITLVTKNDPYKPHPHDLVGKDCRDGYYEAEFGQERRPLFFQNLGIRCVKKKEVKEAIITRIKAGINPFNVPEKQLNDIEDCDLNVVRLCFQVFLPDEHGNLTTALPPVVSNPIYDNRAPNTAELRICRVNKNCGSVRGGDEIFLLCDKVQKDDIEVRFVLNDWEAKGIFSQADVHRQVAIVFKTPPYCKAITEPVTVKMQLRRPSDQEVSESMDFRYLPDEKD
# T3 sequence 2: T1 sequence
# Chain of RELA (p65) subunit of heterodimer;p50 subunit (Q04206 1-307, chain 1 of 2): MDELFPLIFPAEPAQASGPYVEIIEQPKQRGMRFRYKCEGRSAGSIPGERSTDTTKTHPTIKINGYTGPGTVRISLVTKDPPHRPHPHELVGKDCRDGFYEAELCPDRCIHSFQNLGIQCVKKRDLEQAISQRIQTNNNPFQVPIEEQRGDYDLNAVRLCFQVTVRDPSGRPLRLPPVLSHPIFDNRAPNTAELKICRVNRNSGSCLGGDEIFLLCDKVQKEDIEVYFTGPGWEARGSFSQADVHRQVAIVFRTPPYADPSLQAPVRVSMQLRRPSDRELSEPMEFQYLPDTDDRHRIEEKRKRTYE
# Chain of RELA (p65) subunit of heterodimer;p50 subunit (P19838 7-356, chain 2 of 2): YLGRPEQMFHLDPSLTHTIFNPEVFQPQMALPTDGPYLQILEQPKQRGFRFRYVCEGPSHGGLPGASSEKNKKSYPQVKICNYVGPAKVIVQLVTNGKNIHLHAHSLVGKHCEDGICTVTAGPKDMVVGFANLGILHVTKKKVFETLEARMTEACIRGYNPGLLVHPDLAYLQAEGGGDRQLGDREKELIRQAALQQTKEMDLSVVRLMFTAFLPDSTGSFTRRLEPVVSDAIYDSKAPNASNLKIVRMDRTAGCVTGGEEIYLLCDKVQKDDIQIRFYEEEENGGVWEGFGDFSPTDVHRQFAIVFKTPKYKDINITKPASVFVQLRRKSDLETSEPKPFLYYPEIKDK
# Chain of RELARELA (p65 homodimer) (Q04206 1-307): as the sequence (Q04206 1-307, chain 1 of 2) above
# Chain of p50p50 homodimer (P19838 7-356): as the sequence (P19838 7-356, chain 2 of 2) above
Sequence,binding signal (RELARELA (p65 homodimer)),binding signal (p50p50 homodimer),binding signal (p52p52 homodimer),binding signal [1],binding signal [2],binding signal (RELB subunit;p50 subunit),binding signal (RELB subunit;p52 subunit),binding signal [3],binding signal [4]
CAGGAACTCCC,1.07 z-score,0.648 z-score,0.144 z-score,0.636 z-score,0.288 z-score,0.322 z-score,0.116 z-score,0.424 z-score,0.208 z-score
CAGTAGGTCCC,0.28 z-score,-0.303 z-score,-0.0746 z-score,-0.34 z-score,-0.347 z-score,0.0687 z-score,-0.117 z-score,-0.43 z-score,-0.438 z-score
CGAGGGCCCCC,-0.934 z-score,0.101 z-score,-0.0825 z-score,0.0405 z-score,-0.0107 z-score,0.199 z-score,0.202 z-score,-0.0359 z-score,0.137 z-score
CGGTAGTCCCC,0.678 z-score,1.22 z-score,1.51 z-score,1.43 z-score,1.31 z-score,1.05 z-score,1.33 z-score,1.12 z-score,1.42 z-score
GGAGGGTCCCT,-0.115 z-score,0.371 z-score,0.534 z-score,0.933 z-score,0.819 z-score,0.287 z-score,0.448 z-score,0.496 z-score,0.547 z-score
AAAGGGTTCCT,-0.817 z-score,-1.23 z-score,-0.468 z-score,-0.866 z-score,-0.749 z-score,-1.03 z-score,-0.714 z-score,-0.957 z-score,-0.558 z-score
GAGTTAATCCC,0.0777 z-score,-0.527 z-score,-0.147 z-score,-0.451 z-score,-0.217 z-score,-0.125 z-score,-0.157 z-score,-0.186 z-score,-0.227 z-score
GAAGGTCTCCT,-0.533 z-score,-2.58 z-score,-0.69 z-score,-0.982 z-score,-0.897 z-score,-1.22 z-score,-1.02 z-score,-1.58 z-score,-0.76 z-score
GAGGAGCTCCT,-0.566 z-score,-1.81 z-score,-0.78 z-score,-1.13 z-score,-0.927 z-score,-1.05 z-score,-1.06 z-score,-1.73 z-score,-0.927 z-score
AAGTAGACCCT,-0.746 z-score,-0.785 z-score,-0.531 z-score,-0.711 z-score,-0.775 z-score,-0.737 z-score,-0.709 z-score,-1.17 z-score,-0.772 z-score
CGAGTCCCCCT,-0.0442 z-score,1.47 z-score,1.11 z-score,1.66 z-score,1.39 z-score,1.68 z-score,2.08 z-score,1.47 z-score,1.15 z-score
CAGTTTGCCCC,1.6 z-score,0.492 z-score,0.189 z-score,1.17 z-score,0.571 z-score,0.532 z-score,0.563 z-score,1.5 z-score,0.899 z-score
CAATAAGTCCT,0.325 z-score,-1.39 z-score,-0.437 z-score,-0.836 z-score,-0.813 z-score,-0.817 z-score,-0.698 z-score,-0.578 z-score,-0.74 z-score
GAATTTGTCCC,1.3 z-score,0.832 z-score,0.9 z-score,1.01 z-score,0.944 z-score,0.998 z-score,0.873 z-score,1.27 z-score,0.573 z-score
AAATGACCCCT,-0.474 z-score,0.593 z-score,0.182 z-score,0.135 z-score,0.303 z-score,0.241 z-score,0.325 z-score,-0.224 z-score,0.165 z-score
GGGATTCTCCC,2.28 z-score,0.737 z-score,2.84 z-score,1.59 z-score,2.15 z-score,2.01 z-score,1.67 z-score,1.41 z-score,2 z-score

Sequence,binding signal (RELARELA (p65 homodimer)),binding signal (p50p50 homodimer),binding signal (p52p52 homodimer),binding signal [1],binding signal [2],binding signal (RELB subunit;p50 subunit),binding signal (RELB subunit;p52 subunit),binding signal [3],binding signal [4]
AGGGTGCCCCT,-0.552 z-score,0.473 z-score,0.342 z-score,0.511 z-score,0.658 z-score,0.571 z-score,1.16 z-score,0.426 z-score,0.644 z-score
AGAGTGTCCCT,0.267 z-score,0.607 z-score,0.823 z-score,0.527 z-score,0.604 z-score,0.851 z-score,1.25 z-score,0.738 z-score,0.669 z-score
AAGGGTTTCCC,2.18 z-score,0.668 z-score,1.31 z-score,1.15 z-score,1.43 z-score,0.696 z-score,1.17 z-score,1.07 z-score,1.57 z-score
AGATTCGCCCC,0.366 z-score,0.156 z-score,0.127 z-score,0.288 z-score,0.219 z-score,0.292 z-score,0.48 z-score,0.611 z-score,-0.0556 z-score
AGGTGCGTCCT,-0.881 z-score,-0.757 z-score,-0.281 z-score,-0.82 z-score,-0.633 z-score,-0.695 z-score,-0.608 z-score,-1.1 z-score,-0.46 z-score
GAGGTTCTCCC,0.0177 z-score,0.0309 z-score,-0.068 z-score,-0.00394 z-score,-0.121 z-score,0.333 z-score,0.107 z-score,-0.166 z-score,-0.0434 z-score
AGAGATTTCCT,0.344 z-score,-0.498 z-score,-0.5 z-score,-0.403 z-score,-0.389 z-score,-0.762 z-score,-0.49 z-score,-0.209 z-score,-0.443 z-score
CGAGACGCCCC,-0.513 z-score,0.148 z-score,-0.0437 z-score,0.0369 z-score,-0.155 z-score,0.237 z-score,0.231 z-score,0.27 z-score,-0.0784 z-score
AGAAGATTCCT,0.055 z-score,-1.1 z-score,-0.567 z-score,-0.642 z-score,-0.681 z-score,-0.914 z-score,-0.843 z-score,-0.495 z-score,-0.373 z-score
CAGAGCATCCC,-0.631 z-score,-1.46 z-score,-0.586 z-score,-0.856 z-score,-1.02 z-score,-1.02 z-score,-0.893 z-score,-1.22 z-score,-1 z-score
GAGAGTATCCC,-0.187 z-score,-0.91 z-score,-0.43 z-score,-0.602 z-score,-0.673 z-score,-0.546 z-score,-0.687 z-score,-0.656 z-score,-0.641 z-score
AAGTTAGTCCT,-0.0878 z-score,-1.56 z-score,-0.552 z-score,-1.02 z-score,-0.842 z-score,-1.03 z-score,-0.752 z-score,-1 z-score,-0.837 z-score
AAGGGCCCCCT,-0.998 z-score,0.884 z-score,0.332 z-score,0.446 z-score,0.569 z-score,0.703 z-score,1.14 z-score,0.138 z-score,0.261 z-score
AGGTGATTCCC,1.45 z-score,0.701 z-score,3.04 z-score,1.59 z-score,2.15 z-score,1.33 z-score,2.11 z-score,1.81 z-score,2.88 z-score
CAGTTCTTCCC,1.2 z-score,-0.0833 z-score,-0.0924 z-score,0.385 z-score,0.0986 z-score,-0.231 z-score,-0.179 z-score,0.641 z-score,0.366 z-score

# From article PMC3218832
